An excerpt weighted towards active compounds, which were near 21% of everything screened.
Pf growth 96h: inhibits malaria parasite growth, 96 h; Potency, µM (doses to about 28.7 µM), actives largely listed as inhibitors; 320,000 tested, 6.9% active; P. falciparum luciferase reporter growth, 96 h
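Compounds incubated with erythrocytes infected by luciferase-expressing P. falciparum (2% hematocrit, 0.05% parasitemia final) for 96 hours, 37 C in 5% CO2. Growth inhibition scored as decreased luciferase luminescence.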
HCV inhibitor: blocks hepatitis C virus. Huh7.5.1 HCVcc-Cre infection, luciferase reporter, 44 h. Potency, µM (titrated, usually from 41.8 µM), most hits filed as inhibitors. 340,000 tested, 3.4% active
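After 44 h co-culture of compound, cells and HCVcc-Cre (~0.5 moi), substrate is added for 15 min at room temperature and luciferase measured over 15 sec. Cells were seeded at 1,000/well and pre-cultured 4 h.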
CHX counter: affects cycloheximide protein synthesis inhibition readout, counter-screen. cell reporter, cycloheximide protein synthesis inhibition counterscreen. max response, %. 300,000 tested, 12% active. AID 2314; in the data active = max response mostly above about 13%, no sharp cut-off; inactive = mostly below about 14%; also: read at 38.3 µM for the half of the compounds with a filed dose
Pf growth 48h: inhibits P. falciparum growth in the first generation, 48 h; Potency, µM (titrated, usually from 28.7 µM), usual class: inhibitors; P. falciparum luciferase growth in erythrocytes, 48 h; AID 504832; 310,000 tested, 5.9% active
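Luciferase-expressing parasites in RBCs, 2% Hct / 0.1% parasitemia final; RPMI 1640 + 0.5% Albumax; 37 C, 5% CO2, one generation; luminescence read-out, lower signal = inhibition.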
Shiga inhibitor: Shiga toxin inhibition. Vero cells, Shiga toxin protein synthesis inhibition reporter. inhibition, % at 38.7 µM. 290,000 tested, 9.2% active; in the data active = inhibition mostly above about 28%, no sharp cut-off; inactive = mostly below about 43%
AMA1-RON2 inh: disrupts binding of P. falciparum AMA1 to RON2; AlphaScreen AMA1-biotinylated RON2 peptide binding; Potency, µM (series often up to 58.2 µM), most hits filed as inhibitors; 360,000 tested, 0.2% active; also: nearly all actives have a fitted effect of over 45% in size
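AMA1 (3D7) with his tag at 25 nM final met compounds first, then biotinylated RON2 peptide at 25 nM; detection used donor plus acceptor beads, 10 µg/mL apiece, read by AlphaScreen after 30 min at room temperature.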
Hits are given with their value; - = inactive; ? = inconclusive; . = not tested or not shown; [ ] = another dose, or the depositor's remark. Unless noted, calls follow the shape of the dose curve; as a rule, active = well fitted curve in the direction sought with a large enough effect; inconclusive = small, poorly fitted or top-dose-only effect, or another doubt; inactive = no such curve, though single readings can be large; an effect the other way counts as inactive or inconclusive.

SMILES	Pf growth 96h	HCV inhibitor	CHX counter	Pf growth 48h	Shiga inhibitor	AMA1-RON2 inh
CCOc1ccccc1-c1cc(C(=O)N/N=C/c2ccc(O)c(OC)c2)c2ccccc2n1	-	-	-	?	-	-
COc1cccc(C(NC(C)=O)c2nc(-c3cccc(C#N)c3)cs2)c1 (configuration not stated)	.	.	.	.	.	-
O=C(Nc1ccccc1F)c1cccc(C(=O)Nc2ccccc2F)c1	?	-	-	-	-	-
O=C(O)c1cn[nH]c1-c1cccc([N+](=O)[O-])c1	-	-	-	-	-	-
CN(C)C(=O)CSc1nnc(-c2ccc(S(=O)(=O)N3CCCC3)cc2)n1C	-	-	-	-	-	-
Clc1ccc(Nc2nc(C3CC3)cs2)cc1	-	-	56	.	102	-
Cc1cc(C)n(Cc2ccc(NC(=O)c3ccc(COc4ccccc4Br)cc3)cc2)n1	?	4µM	-	?	-	-
COc1ccc(N2CCN(S(=O)(=O)c3c(C)nc4sccn4c3=O)CC2)cc1	4.15µM	-	-	-	-	-
COc1ccc(C(=O)Nc2ccc(N3CCCC3)cc2)cc1OC	?	?	34	-	51	-
COc1ccc(-c2coc3cc(OC(C)=O)c(OC)cc3c2=O)cc1	.	-	.	.	.	-
COc1ccc(S(=O)(=O)N2CCC(C(=O)Nc3ccc(S(=O)(=O)N4CCCC4)cc3)CC2)cc1OC	4.65µM	-[8.37 µM]	.	?	.	-
COc1ccc(-c2nc3ccccc3nc2-c2ccc(OC)cc2)cc1	-	?	-	?	-	-
COc1c(OC(C)=O)ccc(/C=C/c2ccc3cccc(OCc4ccccc4)c3n2)c1[N+](=O)[O-]	?	7.1µM	35	1.9µM	53	-
O=C1COc2ccc(S(=O)(=O)CCC(=O)N3CCN(c4cccc(Cl)c4)CC3)cc2N1	-	-	-	-	-	-
CC(C)(C)n1nnnc1C(c1ccccc1)N1CCN(c2ncccn2)CC1 (configuration not stated)	.	.	.	.	.	-
Cc1ccc(-c2csc(N3C(=N)SCC3=O)n2)cc1	-	-	36	-	42	-
CC1(C(=O)NCc2ccccc2)CCC(=O)N1CCCn1ccnc1 (configuration not stated)	.	.	.	.	.	-
O=C(Nc1cc(Cl)cc(Cl)c1)c1coc(=O)c(Br)c1	?	-	24	-	39	-
O=C(NCCCN1CCCC1)c1ccc(Cn2c(=S)[nH]c3ccc(Br)cc3c2=O)cc1	-	.	-	13µM	-	.
COc1cc2c(cc1NC(=O)c1cccc([N+](=O)[O-])c1C)oc1ccccc12	-	2µM	-	?	-	-
Nc1ccccc1Nc1cc(-c2ccccc2)[nH]n1	?	?	28.9	?	54.8	-
N#Cc1ccc(Nc2nc(-c3ccccc3)cs2)cc1	.	.	.	.	.	-
Cc1ccsc1/C=N/Nc1cccc(C(=O)O)c1	?	-	56	-	118	-
CNc1ccc(Cl)cc1S(=O)(=O)c1ccccc1[N+](=O)[O-]	.	.	.	.	.	-
CCCc1cc(=O)[nH]c(Nc2ccc3c(c2)OCCO3)n1	?	-	36	-	42	-
SMILES	Pf growth 96h	HCV inhibitor	CHX counter	Pf growth 48h	Shiga inhibitor	AMA1-RON2 inh
CC(NC(=O)C(Cc1ccccc1)=NO)c1ccccc1 (configuration not stated)	.	-	.	.	.	-
O=C(c1ccc2c(=O)n(CCc3ccccc3)c(=O)[nH]c2c1)N1CCN(c2ccccc2)CC1	?	-	-	?	-	-
O=C(NCCCCNC(=O)c1cccs1)c1cccs1	?	-	-	-	-	-
Cc1cccc(C(=O)NCC(=O)NC2CCC(C)CC2)c1 (configuration not stated)	-	?	.	-	.	-
CCN1CCN(C(=O)C2CCN(S(=O)(=O)c3ccc4c(c3)NC(=O)C(C)S4)CC2)CC1 (configuration not stated)	2.9µM	-	-	?	-	-
Nc1ncnc2c1ncn2[C@@H]1O[C@H](C(=O)NCc2ccc(OC(F)(F)F)cc2)[C@@H](O)[C@H]1O	.	.	.	.	.	-
O=C(CCN1CCN(c2ccccc2F)CC1)Nc1ccc2c(c1)OCO2	3.29µM	?	-	-	-	?
O=C(NCc1ccco1)c1cc2cc(Br)ccc2o1	?	-	35	-	87	-
Cc1c(C(=O)N(C)Cc2ccccc2)oc2ccc(S(=O)(=O)N3CCCC3)cc12	?	-	-	?	-	-

Source: PubChem BioAssay (National Center for Advancing Translational Sciences (NCATS))
